This is a sample that favours compounds with a hit; in the whole collection about 3% have one here.
Peg3 prom inh-1: inhibitors of Peg3 promoter; HeLa PEG-Prom luciferase reporter, luminescence, overnight; inhibition, % at 20 µM; 360,000 tested, 1.7% active;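 active = inhibition of at least 50% at 20 µM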
CF NFkB inh: blocks PAF-induced NF-kB reporter in cystic fibrosis cells. KKLEB NF-kB-GFP reporter, GFP fluorescence overnight. inhibition, % at 5 µM. 360,000 tested, 0.86% active;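 active = at least 50% inhibition at 5 µM, scaled per plate between neutral and stimulator controls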;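 note: PAF is a Pseudomonas aeruginosa culture filtrate used as stimulus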
HIF-2a inh: HIF-2a inhibition. 786-0 RCC cells HIF-2a reporter, luciferase luminescence, overnight. inhibition, % at 18.8 µM. 360,000 tested, 0.72% active. AID 624352;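 active = inhibition of the luminescence signal of 40% or more relative to plate controls, in a single-dose primary screen at 18.75 µM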
TRPM1 prom inh: inhibitors of MITF-driven TRPM1 promoter in melanoma cells; SK-MEL-5 TRPM1 promoter luciferase, 24 h; inhibition, % at 12.5 µM; AID 488899; 330,000 tested, 0.83% active;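 active = mean inhibition across replicates of 60% or more, whatever share of single replicates reaches that level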
ABHD5-PLIN5 inh: inhibitors of human ABHD5-perilipin-5 interaction. 360,000 tested, 0.78% active. Split G. princeps luciferase complementation, luminescence, 4 h. inhibition, % at 4 µM. AID 602281. Q00G26+Q8WTS1;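 active = inhibition above the mean inhibition across every tested compound plus 3 SD, cut at about 22% in these data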
Target sequence (Q00G26 whole entry, looked up): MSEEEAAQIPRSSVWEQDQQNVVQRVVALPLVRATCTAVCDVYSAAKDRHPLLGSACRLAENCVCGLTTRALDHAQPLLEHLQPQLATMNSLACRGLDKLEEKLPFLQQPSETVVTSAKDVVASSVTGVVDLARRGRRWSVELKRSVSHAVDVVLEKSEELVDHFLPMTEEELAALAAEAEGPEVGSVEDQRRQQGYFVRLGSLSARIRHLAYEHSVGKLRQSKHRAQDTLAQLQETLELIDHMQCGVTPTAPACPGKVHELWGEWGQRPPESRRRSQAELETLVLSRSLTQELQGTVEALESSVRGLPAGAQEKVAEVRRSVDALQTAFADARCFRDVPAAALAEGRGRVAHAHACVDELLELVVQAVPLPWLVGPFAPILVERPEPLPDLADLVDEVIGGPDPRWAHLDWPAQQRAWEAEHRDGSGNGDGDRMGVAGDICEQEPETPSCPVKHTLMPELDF
Target sequence (Q8WTS1 whole entry, looked up): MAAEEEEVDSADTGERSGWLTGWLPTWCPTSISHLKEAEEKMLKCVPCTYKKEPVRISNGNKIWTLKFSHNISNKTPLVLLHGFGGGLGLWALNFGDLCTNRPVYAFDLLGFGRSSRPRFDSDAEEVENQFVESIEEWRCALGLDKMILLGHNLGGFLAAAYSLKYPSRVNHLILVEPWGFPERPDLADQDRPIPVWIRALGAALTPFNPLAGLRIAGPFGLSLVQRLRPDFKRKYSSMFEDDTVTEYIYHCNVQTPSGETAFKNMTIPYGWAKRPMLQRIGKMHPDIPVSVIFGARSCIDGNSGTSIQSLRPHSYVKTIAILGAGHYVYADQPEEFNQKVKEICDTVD
KKLEB tox: counter-screen for CF NF-kB inhibitors: cytotoxicity | KKLEB CF airway cells viability, ATPlite luminescence, overnight; hits give low values; cells stimulated with P. aeruginosa culture filtrate | activity change (cytotoxicity), % at 5 µM | 360,000 tested, 0.36% active | AID 602141;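 active = corrected activity change at or below -50% at 5 µM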
Peg3 prom inh-2: Peg3 promoter inhibition confirmation | AID 602417 | HeLa PEG-Prom luciferase reporter, luminescence, overnight | shares compounds with Peg3 prom inh-1 | inhibition, % at 20 µM | 1,300 tested, 84% active;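 active = at 20 µM dose, 40% or more inhibition averaged across four replicates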
CF NFkB conf: CF NF-kB inhibition confirmation, single concentration | shares compounds with CF NFkB inh | KKLEB CF airway cells, PAF-induced NF-kB-GFP fluorescence, overnight | inhibition, % at 5 µM | 1,300 tested, 64% active | AID 602472; in the data active = inhibition above about 40%;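 note: stimulus PAF is a Pseudomonas aeruginosa filtrate and not platelet activating factor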
Mdm2 MdmX conf: confirmation of inhibitors of human Mdm2/MdmX interaction, set 2; shares compounds with HIF-2a inh; SaOS-2 split-luciferase Mdm2/MdmX complementation, luminescence; inhibition, % at 8 µM; 740 tested, 99% active; AID 504601;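 active = mean inhibition of the luminescence signal across two replicates at or above 26 percent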
HIF-2a inh conf: HIF-2a inhibition, single concentration confirmation. shares compounds with HIF-2a inh. 786-0 RCC cells, HIF-2a luciferase reporter luminescence, overnight. inhibition, % at 18.8 µM. 1,800 tested, 56% active;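 active = mean inhibition across four replicates of at least 40 percent at the single tested concentration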
HIF-1a counter: inhibits HIF-1a reporter, a counter-screen for HIF-2a inhibitors. shares compounds with HIF-2a inh. AID 651589. 1,800 tested, 72% active. MiaPaCa-2 HIF-1a luciferase reporter, desferoxamine, overnight. inhibition, % at 18.8 µM;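 active = mean inhibition of the reporter signal across four replicates at the single tested dose of 50% or more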
Hits are given with their value; n = inactive; x = no result given.

SMILES	Peg3 prom inh-1	CF NFkB inh	HIF-2a inh	TRPM1 prom inh	ABHD5-PLIN5 inh	KKLEB tox	Peg3 prom inh-2	HIF-2a inh conf	HIF-1a counter	others
CCC1(c2ccccc2)NC(=O)N(CC(=O)NC2CCCCCC2)C1=O (stereo not given)	n	n	n	n	n	n	x	x	x
CCC(=O)NC(c1ccc(Cl)cc1Cl)c1ccc2cccnc2c1O (stereo not given)	n	n	n	n	n	n	x	x	x
CCn1c2ccccc2c2cc(/C=N/O)ccc21	n	72	n	n	n	n	x	x	x	CF NFkB conf=62
Cc1ccc2nc(NC(=O)c3ccco3)sc2c1	69	n	48	n	n	n	n	71	68
CC1(C(=O)NS(=O)(=O)C2CC2)CCCN(C(=O)C2(c3ccc(Cl)cc3)CCCC2)C1 (stereo not given)	n	n	n	x	n	n	x	x	x
Cc1ccc(-c2nnc(SCC(=O)Nc3ccccc3F)o2)cc1	89	n	77	76	n	n	85	89	96
COC(=O)c1nn(-c2ccc3c(c2)CCN3C(C)=O)cc1O	90	n	78	72	n	n	84	n	n
Cc1ccc(NS(=O)(=O)c2ccc3c(c2)n(C)c(=O)n3C)cc1C	n	n	n	n	n	n	x	x	x
O=C(CN1C(=O)c2ccccc2S1(=O)=O)c1ccc2c(c1)OCCCO2	99	n	93	82	n	n	95	99	104	Mdm2 MdmX conf=96
C#CCOCCOCCOCCNc1nc(N2CCOCC2)nc(N2CCN(C(=O)[C@H]([C@@H](C)O)n3cc(CCCCN)nn3)CC2)n1	n	n	n	n	n	n	x	x	x
CCS(=O)(=O)c1ncc(Cl)c(C(=O)Nc2ccccc2OC)n1	104	85	93	n	n	n	x	n	99	CF NFkB conf=96
C[C@H](O)[C@@H]1C(=O)N2CCc3ccc(-c4ccccc4)cc3[C@@H]2C[C@@H]1N(C)C(=O)c1ccco1	n	n	n	x	n	n	x	x	x
C(=N\Nc1ccc2ccccc2n1)/c1ccc2c(c1)OCCO2	78.9	n	70.8	89.5	n	n	77.4	91.4	100.0
Cc1cccc(C)c1NS(=O)(=O)c1ccc(NC(=O)c2ccc(Cl)c([N+](=O)[O-])c2)cc1	106	n	91	n	n	n	98	n	108	Mdm2 MdmX conf=102
COc1cc(OC)cc(-c2c(C#Cc3ccsc3)c3cc(-c4ccc5c(c4)OCCO5)ccc3n2C)c1	n	n	n	n	n	n	x	x	x
C[C@@H]1CN([C@@H](C)CO)C(=O)CCCn2nncc2CO[C@@H]1CN(C)S(=O)(=O)c1cccs1	n	n	n	x	n	n	x	x	x
O=C(NCCCN1CCCC1=O)Nc1ccc(Br)cc1Cl	n	n	n	n	n	n	x	x	x
Cc1ccccc1-n1nc(C)c2c(C(=O)NN)cc(-c3ccncc3)nc21	n	n	n	n	n	n	x	x	x
COc1ccc(/C=C/c2c([N+](=O)[O-])c(=O)n(C)c(=O)n2C)c(OC)c1	n	n	n	n	n	n	x	x	x
Cc1cccc(NS(=O)(=O)c2ccc(-c3cnc(C4CC4)o3)cc2)c1C	n	52	42	n	n	n	x	n	67	CF NFkB conf=87
COCCn1c(C)cc(C2=NNC(=NC3CC3)SC2)c1C	104	n	93	102	n	n	95	99	105	Mdm2 MdmX conf=101
Cc1ccc(CN2CCN(C(=O)/C=C/[C@H]3O[C@@H](n4cc(C)c(=O)[nH]c4=O)C[C@@H]3O)CC2)cc1	n	n	n	x	n	n	x	x	x

Assay outcomes as filed in PubChem BioAssay.
